HT1080 IDH1KD tx: HT-1080 IDH1 knockdown cell toxicity (counter line) | HT-1080 IDH1 knockdown viability, ATP luminescence, 48 h | Potency, µM (highest dose often 46.1 µM), inactives show at the top dose activity, negative = toxicity, usual class: cytotoxic | 360,000 tested, 2% active | AID 686971;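 also: 0% = DMSO wells and -100% = cell-free medium wells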
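Viability of IDH1-knockdown HT-1080 fibrosarcoma cells was assessed by CellTiter-Glo after 48 h at 37 °C with titrated compound; concentration-effect curves were classified by fit quality and response size.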
HT1080-NT tox: kills 2HG-producing HT-1080-NT fibrosarcoma cells; Potency, µM (highest dose often 46.1 µM), inactives show top-dose activity, negative = less viability, hits mostly cytotoxic; HT-1080-NT fibrosarcoma viability, CellTiter-Glo ATP luminescence, 48 h; AID 686970; 360,000 tested, 1.6% active;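 also: NT is the 2HG producing partner of a matched IDH1 knockdown line; 0% = DMSO-treated cells and -100% = media-only wells without cells; nearly all actives have a fitted effect of over 55% in size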
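HT-1080-NT; 750 cells/well; 5% FBS RPMI; 48 h compound, 37 degrees C; CellTiter-Glo luminescence; curve fitting and curve-class assignment.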
KB-3-1 tox: KB-3-1 parental cell cytotoxicity; KB-3-1 viability, CellTiter-Glo ATP luminescence, 72 h; Potency, µM (titrated, usually from 46.1 µM), hits mostly cytotoxic; 400,000 tested, 1.4% active; also: % is scaled to controls: 0 for no effect and ±100 for the full control effect; nearly all actives have a fitted effect of over 60% in size
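Screening of KB-3-1 cells (DMEM, 10% FBS, phenol-red free) ran from lowest to highest compound concentration; after 72 h at 37 °C viability was read luminescently and curves fitted.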
KB-V1 MDR tox: KB-V1 MDR subline cytotoxicity; KB-V1 MDR cells viability, CellTiter-Glo, 72 h; Potency, µM (series often up to 46.1 µM), actives largely listed as cytotoxic; 400,000 tested, 3.4% active; also: % is scaled to controls: 0 for no effect and ±100 for the full control effect; nearly all actives have a fitted effect of over 60% in size
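Luminescent ATP read-out (CellTiter-Glo, 10 min) measures survival of drug-selected KB-V1 MDR cells after 72 h, 37 degrees C compound exposure. Medium: phenol-red-free DMEM, 10% FBS. Values from fitted concentration-response curves.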
SW480 rereplic: inducers of DNA re-replication in SW480 colon cancer cells; SW480 DNA re-replication, Hoechst DNA content imaging, 48 h; Potency, µM (highest dose often 46.1 µM), for inactives: top-dose re-replication activation, usual class: activators; 340,000 tested, 1.8% active; AID 624297; also: % of control where 0% means no effect; nearly all actives have a fitted effect of over 55% in size
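Hoechst fluorescence of nuclei (405 nm excitation, 500-530 nm emission) measured by plate-scanning imager after 48 hr compound exposure at 37 C; re-replication scored as increased number of nuclei with elevated intensity.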
MCF10A rereplic: inducers of DNA re-replication in MCF 10A breast cells; MCF 10A DNA re-replication, Hoechst nuclear intensity, 48 h; Potency, µM (top dose mostly 46.1 µM), for the others: at the top dose activity, positive = re-replication, actives largely listed as activators; 350,000 tested, 2.9% active; AID 624296; also: % of control where 0% means no effect; nearly all actives have a fitted effect of over 50% in size
The depositor's hits bear a star; i = inactive; ? = inconclusive; · = no result given. Most compounds without a hit are left out; they make up all but 8% or so of the library. Calls follow the shape of the dose curve; as a rule, active = well fitted curve in the direction sought with a large enough effect; inconclusive = small, poorly fitted or top-dose-only effect, or another doubt; inactive = no such curve, though single readings can be large; an effect the other way counts as inactive or inconclusive. Potency is read from the fitted curve at half-maximal effect.

SMILES	HT1080 IDH1KD tx	HT1080-NT tox	KB-3-1 tox	KB-V1 MDR tox	SW480 rereplic	MCF10A rereplic
CC1(C)C=Cc2cc(-c3coc4cc(O)cc(O)c4c3=O)cc(O)c2O1	-12%	0%	i	?	-9%	15µM*
COc1cccc(-c2nc(S(=O)(=O)c3ccccc3)c(N3CCC(C)CC3)o2)c1	·	·	i	?	·	·
O=C(NNC(=O)c1ccccc1O)c1ccc(S(=O)(=O)Nc2ccccc2)cc1	-19%	-14%	?	?	11µM*	0%
O=[N+]([O-])c1ccc2c(c1)C=C/C2=C\c1ccccc1	·	·	i	i	·	·
COc1cc(OC)cc(C(=O)NNC(=O)c2cc3c(s2)CCCC3)c1	7%	0%	i	i	10%	-2%
Cc1ccc(C(c2nnnn2Cc2ccccc2)N2CCN(Cc3ccncc3)CC2)cc1 (stereo not given)	·	·	i	i	·	·
CCOc1ccc(NC(=O)CN(C)C(=O)c2c(-c3ccccc3)noc2C)cc1OCC	14%	6%	i	i	3%	3%
COC(=O)CN1C(=O)S/C(=C/c2cc(C)n(C)c2C)C1=O	-4%	-14%	i	16µM*	-3%	0%
O=C(c1cccnc1)N1CCN(C/C=C/c2ccccc2)CC1	19%	21%	i	i	-9%	6%
CCCCNS(=O)(=O)c1ccc(NC(=O)c2c(-c3ccccc3Cl)noc2C)cc1	?	?	i	21µM*	11%	?
CCN(CC)CCn1c2c(c(SCC(=O)Nc3cccc4ccccc34)nc1=O)CCC2	-1%	-2%	i	i	52%	-1%
O=C(CCl)Nc1ccc(N=Nc2ccccc2)cc1	-3%	?	i	i	23µM*	?
Brc1ccc(CSc2nnc(Cc3c[nH]c4ccccc34)o2)cc1	-21%	-5%	i	18µM*	0%	?
C=CCc1ccccc1OCC(O)CN1CCOCC1 (stereo not given)	-1%	2%	i	i	12µM*	9%
Cc1cc(C(=O)CSc2nnc(-c3cccc(F)c3)n2N)c(C)n1Cc1ccc2c(c1)OCO2	-16%	-4%	?	2.6µM*	-3%	5%
COc1cc(-c2coc3c(C(=O)NCc4cccc(Cl)c4)cccc23)ccc1O	23µM*	?	i	?	·	·
COc1ccc(C(C)=O)cc1CN1CCCCC1	3%	5%	i	i	0%	15µM*
COc1ccc(OC)c2sc(NC(=O)CCSc3ccccc3)nc12	-21%	-16%	i	i	-11%	22%
CC(Sc1n[nH]c(N)n1)C(=O)Nc1cccc2ccccc12 (stereo not given)	1%	-2%	i	i	6%	4%
Cc1ccc(C(=O)Nc2ccncc2)cc1S(=O)(=O)N1CCCCC1	-17%	-2%	?	15µM*	·	·
Cc1cc(C)nc(NC(=O)c2ccc([N+](=O)[O-])o2)n1	-20%	-3%	i	i	8.2µM*	13µM*
C=CCOc1ccc2cccc(/C=N/NC(=O)c3cc4cc([N+](=O)[O-])ccc4s3)c2c1	15%	0%	?	i	21µM*	?
CS(=O)(=O)N1N=C(c2cccs2)CC1c1ccccc1O (stereo not given)	-4%	3%	i	i	1%	-8%
COc1ccccc1CNC(=O)c1ccc(-c2ccccc2Cl)o1	-15%	-23%	i	i	?	?
Cc1csc(=O)n1CC(=O)OCC(=O)c1c(N)n(C)c(=O)n(C)c1=O	3%	0%	i	?	-57%	-2%
COc1ccc(CNC(C)CCc2ccccc2)cc1 (stereo not given)	-18%	-17%	i	i	-2%	-2%
Oc1c(N=NC(=S)Nc2ccccc2F)c2ccccc2n1Cc1ccccc1Cl	-1%	13µM*	4.1µM*	i	3%	28%
CC1=C(C(=O)N2CCOCC2)CC(CC(=O)NC(c2ccccc2)c2ccccc2)C(=O)N1CCC1=CCCCC1 (stereo not given)	-17%	-19%	i	10µM*	·	·
O=C(NC1CCCC1)C(c1ccncc1)N(Cc1ccco1)C(=O)c1ccc(-c2ccccc2)[nH]1 (stereo not given)	15µM*	?	?	21µM*	?	?
CCOC(=O)[C@]12CCCC=C1N(Cc1cccc3ccccc13)C(=O)[C@H](CC(=O)NCc1cccc(C(F)(F)F)c1)C2	-23%	?	i	i	·	·

Assay outcomes (PubChem BioAssay)
